BAZ2B inh – inhibitors of human BAZ2B bromodomain; Potency, µM (doses to about 114 µM), for the others: at the highest dose activity change, negative = inhibition, most hits filed as inhibitors; Q9UIF8; AID 504333; AlphaScreen BAZ2B-H3K14Ac peptide displacement; actives 4.4% (n = 360,000); note: potency is the fitted concentration of half-maximal effect; % is set by controls: 0 for no effect and ±100 for the full control effect; nearly all actives have a fitted effect of over 60% in size
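In this displacement format the biotinylated H3(5-23) peptide acetylated at Lys14 serves as ligand at 50 nM, with BAZ2B at 50 nM in PBS pH 7.4 containing 0.01% Tween-20. Donor and acceptor beads are 10 ug/mL final.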
TDP1 inh – blocks human tyrosyl-DNA phosphodiesterase 1; Q9NUW8; recombinant TDP1, AlphaScreen DNA substrate cleavage; Potency, µM (top dose mostly 130 µM), inactives show at the highest dose activity change, negative = inhibition, most hits filed as inhibitors; actives 0.28% (n = 350,000); AID 485290; note: potency is the fitted concentration of half-maximal effect; % is set by controls: 0 for no effect and ±100 for the full control effect; nearly all actives have a fitted effect of over 40% in size
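AlphaScreen read-out: signal falls as enzyme removes the 3' tyrosine-FITC from a 5'-biotinylated DNA oligo (15 nM, 5 min, RT). Enzyme was E. coli-made recombinant Tdp1 at 1 nM, exposed to compound for 15 min beforehand; beads 10 ug/ml, 10 min.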
CtBP-E1A inh – blocks the CtBP interaction with E1A; AID 651724; actives 0.49% (n = 340,000); AlphaScreen GST-E1A/His-CtBP binding, 1536-well; hits give low values; activity change, % (no concentration beside the values); in the data active = activity change below about -65%; inconclusive = mostly about -30% to -63%; note: % is set by controls: 0 for no effect and ±100 for the full control effect
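Steps: dispense buffer (Tris pH 8.0, NaCl 300 mM, TCEP 1 mM, BSA, Tween 20); add 5X protein mix (GST-E1A, His-CtBP, 125 nM each); pin 23 nL compound; 2 h at 37 °C, dark; add 5X beads (50 ug/mL); 1 h; read.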
HP1b binding inh – inhibitors of HP1-beta chromodomain binding to methylated histone tails. actives 0.56% (n = 390,000). AlphaScreen HP1-beta / biotin-H3K9me3 peptide binding. Potency, µM (titrated, usually from 114 µM), without a hit: at the highest dose activity change, negative = inhibition, hits mostly inhibitors; note: potency is the fitted concentration of half-maximal effect; nearly all actives have a fitted effect of over 70% in size
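Compound inhibition of the preformed complex between 50 nM HP1-beta and 50 nM biotinylated H3K9me3 peptide was read by AlphaScreen. Buffer was PBS pH 7.4 with 0.01% Tween-20. Incubations ran 30 min at room temperature, with 10 ug/mL donor/acceptor beads.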
Six1-Eya2 inh – Six1/Eya2 interaction inhibition. activity change, % (concentration not given with the values). actives 0.56% (n = 360,000). AlphaScreen GST-Six1/His-Eya2 binding, biochemical; hits give low values; in the data active = activity change below about -65%; inconclusive = mostly about -30% to -63%; note: % is set by controls: 0 for no effect and ±100 for the full control effect
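Compounds are tested against tagged Six1 and Eya2 proteins bridged by glutathione donor and nickel acceptor beads; after a one-hour incubation at 37 °C without light, AlphaScreen emission is recorded.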
JMJD2A Tudor inh – inhibitors of human JMJD2A Tudor domain. O75164. AlphaScreen JMJD2A-Tudor / H3K4me3 peptide binding. Potency, µM (top dose mostly 114 µM), for inactives: at the highest dose activity change, negative = inhibition, usual class: inhibitors. actives 4.4% (n = 390,000). AID 504339; note: potency is the fitted concentration of half-maximal effect; % is set by controls: 0 for no effect and ±100 for the full control effect; nearly all actives have a fitted effect of over 50% in size
Target sequence (O75164 whole entry, looked up, the tested form may be a part): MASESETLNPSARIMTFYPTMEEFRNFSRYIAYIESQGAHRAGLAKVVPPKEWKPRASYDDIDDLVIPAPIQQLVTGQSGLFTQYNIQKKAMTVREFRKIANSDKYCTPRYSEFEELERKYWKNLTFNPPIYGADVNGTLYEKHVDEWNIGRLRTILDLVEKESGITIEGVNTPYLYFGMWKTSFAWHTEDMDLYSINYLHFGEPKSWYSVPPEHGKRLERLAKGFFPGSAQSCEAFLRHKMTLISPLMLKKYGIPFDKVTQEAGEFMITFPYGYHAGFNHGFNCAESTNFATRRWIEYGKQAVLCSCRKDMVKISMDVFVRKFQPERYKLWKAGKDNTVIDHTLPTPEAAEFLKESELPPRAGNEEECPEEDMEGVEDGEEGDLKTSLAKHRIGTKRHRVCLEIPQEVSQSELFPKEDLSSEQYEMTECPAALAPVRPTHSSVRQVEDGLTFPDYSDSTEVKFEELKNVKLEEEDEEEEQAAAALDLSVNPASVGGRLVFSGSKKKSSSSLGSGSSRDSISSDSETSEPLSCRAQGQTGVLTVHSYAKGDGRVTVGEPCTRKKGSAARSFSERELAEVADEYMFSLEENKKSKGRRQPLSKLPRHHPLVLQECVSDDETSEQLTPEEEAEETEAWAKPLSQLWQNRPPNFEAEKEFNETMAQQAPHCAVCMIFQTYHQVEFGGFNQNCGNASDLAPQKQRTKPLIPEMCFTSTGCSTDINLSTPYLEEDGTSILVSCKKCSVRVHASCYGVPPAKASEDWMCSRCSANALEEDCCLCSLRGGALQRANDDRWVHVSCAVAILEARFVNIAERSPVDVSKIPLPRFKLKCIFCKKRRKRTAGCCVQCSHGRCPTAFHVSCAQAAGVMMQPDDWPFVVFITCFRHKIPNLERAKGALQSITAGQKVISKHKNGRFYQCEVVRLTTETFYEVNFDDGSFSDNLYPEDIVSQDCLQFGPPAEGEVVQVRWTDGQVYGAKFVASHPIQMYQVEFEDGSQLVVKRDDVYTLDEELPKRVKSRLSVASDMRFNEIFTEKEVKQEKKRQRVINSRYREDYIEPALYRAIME
* marks the source's active call; other numbers are inactive results; u = inconclusive; x = no result shown; [ ] = another dose, or the depositor's remark. Rows were chosen to be rich in hits. Some 5.3% of all compounds tested hit in one or more screens of this group. Unless noted, calls come from the whole dose curve; as a rule, active = well fitted inhibition curve with a large enough effect; inconclusive = small, poorly fitted or top-dose-only effect; inactive = no such curve, though single readings can be large or run the other way.

SMILES	BAZ2B inh	TDP1 inh	CtBP-E1A inh	HP1b binding inh	Six1-Eya2 inh	JMJD2A Tudor inh
Cn1c(=O)c2cc(C(=O)NCCCN3CCN(c4ccc(F)cc4)CC3)sc2c2ccccc21	x	2%	x	18%	x	-24%
COc1ccc(CN2CCC(C(=O)N3CCN(c4ccccc4F)CC3)CC2)cc1OC	56µM*	x	4	u	-3	0.89µM*
Cc1ccc(-n2c(O)c(C=Nc3ccccc3-c3n[nH]c(=S)[nH]c3=O)c3ccccc3c2=O)cc1C	45µM*	2%	-13	-36%	-27	50µM*
COc1cccc(C(=O)Nc2nc3nc(C)c(C)c(=O)n3[nH]2)c1	u	2%	x	19%	x	89µM*
O=C1NN(c2ccccc2)C(=O)/C1=C\c1ccc2c(c1)OCO2	-25%	-16%	11	4%	3	u
COCCCNCCOc1ccccc1-c1ccccc1	-32%	-2%	7	-35%	2	25µM*
CC(C)Oc1ccc(CNS(=O)(=O)c2cnc(N)nc2)cc1	0%	-1%	x	22%[57 µM]	x	-12%
CCCn1c(SCc2nc(-c3ccc(OC)c(OC)c3)no2)nnc1-c1ccccc1	-20%	1%	x	24%	x	-18%
O=C(NS(=O)(=O)Nc1ccccc1)C1=C(N2CCCC2)COC1=O	x	2%	x	28%	1	100µM*
Cc1cccc(N2CCN(C(=O)C3CCN(Cc4nc(-c5ccc(Cl)cc5)oc4C)CC3)CC2)c1C	-13%	-3%	x	21%	x	-11%
O=C(CN1C(=O)COc2ccc(S(=O)(=O)N3CCOCC3)cc21)N1CCN(c2ccccc2)CC1	17%	9%	x	68%	x	-15%
O=C(c1ccccc1)c1cc(Cl)ccc1N1C(=O)C=CC1=O	79µM*	6%	2	10µM*	0	18µM*
Cc1cccc(NC(=O)CSc2nnc(C)c(=O)n2N)c1	x	3%	-9	21%	6	-4%
COc1cc(C(=O)Nc2ccc(-c3nc4ccccc4o3)c(O)c2)cc(OC)c1OC	-7%	-2%[12.3 µM]	x	42%	x	-6%
CC[n+]1c(/C=C(/C)SC)sc2ccccc21	u	3%	5	42%	-2	-15%
CCn1cc(C(=O)NC(C)c2ccccc2)c(=O)c2cc(S(=O)(=O)N3CCc4ccccc4C3)ccc21 (stereo not drawn)	x	0%	x	9%	x	-23%
COc1ccc(OC)c2[nH]c(C(=O)O)cc12	-1%	1%	7	-6%	0	89µM*
Cc1ccc(S(=O)(=O)N[C@H](C(=O)Oc2ccc3c(C(F)(F)F)cc(=O)oc3c2)c2ccccc2)cc1	7%	6%	-11	31%	2	28µM*
CC1CCN(c2oc(-c3ccc(COc4ccccc4)o3)nc2C#N)CC1	u	8%	x	-15%	x	u
CCC1CCCCN1C(=O)CSc1nnc(-c2ccc(OC)c(OC)c2)o1 (stereo not drawn)	2%	2%[12.3 µM]	x	30%	x	7%
O=C(N/N=C1/C[C@@H](O)[C@@H](O)[C@@H]2[C@@H]3C(=O)N(Cc4ccc5c(c4)OCO5)C(=O)[C@H]3CC[C@H]12)OCc1ccccc1	x	9%[21 µM]	x	x	x	x
CCOC(=O)c1[nH]c(C)c(/C(O)=C2\C(=O)C(=O)N(CCCN3CCOCC3)C2c2cccnc2)c1C (stereo not drawn)	-8%	-6%	4	35%	0	-15%
O=C(CN1CCCCCC1)Nc1nc2ccccc2s1	x	x	-4	u	-2	22µM*
COc1cccc(CN2CCN(C(=O)c3cccc4ccccc34)CC2)c1OC	56µM*	2%	3	20µM*	-3	4µM*
COc1ccc(CCCc2n[nH]c(=S)o2)cc1	u	5%	8	29%	5	-12%
SMILES	BAZ2B inh	TDP1 inh	CtBP-E1A inh	HP1b binding inh	Six1-Eya2 inh	JMJD2A Tudor inh
O=c1cc(-c2ccc(F)cc2)nc(SCc2nc(-c3ccc(Cl)cc3)no2)[nH]1	-5%	0%	x	5%[57 µM]	x	-9%
Oc1ccc2c(c1)OCC1(O)Cc3cc(O)c(O)cc3C21 (stereo not drawn)	x	-10%[56.1 µM]	-12	u	-1	20µM*
O=C(CCc1ccccc1)NCC(=O)N/N=C/c1ccc(O)cc1O	2%	6%	x	35%	-66*	-11%
COc1ccc(CCNC(=O)c2ccc3c(c2)nc2n3CCOC2)cc1OC	2%	3%	x	29%[57 µM]	x	11%
CCOC(=O)Cn1c(=O)n(CC2CCCO2)c2nc(-c3ccccc3F)nc(C(N)=O)c21 (stereo not drawn)	-13%	4%	x	13%[57 µM]	x	-17%
C#CCOCCOCCOCCNc1nc(N2CCN(C(=O)[C@H](CCCCN)n3cc([C@@H](N)C(C)CC)nn3)CC2)nc(N2CCN(C(=O)[C@H](CCCCN)n3cc([C@@H](N)CC(C)C)nn3)CC2)n1 (stereo partly drawn)	71µM*	3%	-13	23%	-25	u
c1cc2c(cc1C1CCCCC1)c1c3n2CCCNC3CCC1 (stereo not drawn)	35µM*	0%	-29	u	u	45µM*
O=S(=O)(c1cccs1)N1CCN(CC(O)COc2cccc(Br)c2)CC1 (stereo not drawn)	79µM*	1%	1	u	-2	3.2µM*
COc1ccccc1-c1cc(NC(=O)COc2ccccc2Cl)n(-c2ccccc2)n1	4%	0%	x	24%[57 µM]	x	-15%
Cc1cccc(CNC(=O)c2ccccc2NC(=O)C2=CSCCO2)c1	2%	2%	0	11%	17	-30%
Cc1cccc(N2CCN(C(=O)c3cn(CC(C)C)c(=O)c4c3c3ccccc3n4C)CC2)c1C	3%	0%	x	11%	x	-10%
Cc1ccc(CNCc2ccccc2Cl)cc1	0%	2%	-2	32%	72	-12%
Cc1cccc(/C=N/N2CCN(c3ccccc3)CC2)c1	u	5%	-11	-19%	-28	u
COc1ccc2ccccc2c1C1CC(=O)N2CN(Cc3ccco3)CSC2=C1C#N (stereo not drawn)	-27%	6%	-3	u	0	u
CCOc1ccc(CCNC(=O)c2sc3ncccc3c2-n2c(C)ccc2C)cc1	22%	9%	x	29%[57 µM]	x	-29%
Nc1ccc(C(CC(=O)O)n2cccc2)cc1 (stereo not drawn)	79µM*	x	-9	u	-3	u
NC(=O)C1CCN(c2nc(-c3ccccc3-c3ccccc3)cs2)CC1	u	6%	x	-15%	x	45µM*
CCOC(=O)c1c(NC(=O)CSc2nnc(Cc3ccccc3)o2)sc(C(C)=O)c1C	-25%	2%	-11	10%	-2	-9%
COc1cccc(CNC(=O)c2sc3ncccc3c2-n2c(C)ccc2C)c1OC	-28%	7%	x	15%[57 µM]	x	u
Cc1nn(C)cc1/C=N\NC(=O)c1ccc2c(c1)c(C)c(C)n2Cc1ccccc1	45µM*	12%	-12	-28%	-17	56µM*
COc1ccc(S(=O)(=O)N2CCN(C(=O)C3COc4ccccc4O3)CC2)cc1 (stereo not drawn)	18µM*	3.5µM*	4	u	-20	14µM*
